Results: PubChem BioAssay (NCATS)
Values without a mark were called inactive. Inconclusive results are not listed. Entries that show only a call come without a potency. Activity calls are given as the source filed them. Calls follow the shape of the dose curve; as a rule, active = well fitted curve in the direction sought with a large enough effect; inconclusive = small, poorly fitted or top-dose-only effect, or another doubt; inactive = no such curve, though single readings can be large; an effect the other way counts as inactive or inconclusive.

Tests used:
[1] = target: Glutathione peroxidase 1 (Homo sapiens) (UniProt P07203); assay: Primary qHTS Assay for Inhibitors of Recombinant Selenoprotein Glutathione Peroxidase 1 (GPX1) (AID 1845191); conditions: recombinant GPX1, GR-coupled NADPH fluorescence, 15 min; series mostly up to 48.8 µM; also: nearly all actives have a fitted effect of over 65% in size; also: potency is read from the fitted curve at half-maximal effect
Procedure, shortened: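 GR-coupled readout: NADPH consumption tracked by fluorescence, ex 340/em 450 nm, at t=0 and after 15 min at RT. Final mix 10 nM GPX1, 1 mM GSH, 0.5 mM CHP, 0.5 mM NADPH, 100 nM GR, 0.01% BSA, following 30 min enzyme–compound preincubation.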

[2] = target: Phospholipid hydroperoxide glutathione peroxidase GPX4 (Homo sapiens) (UniProt P36969); assay: Primary qHTS Assay for Inhibitors of Recombinant Selenoprotein Glutathione Peroxidase 4 (GPX4) (AID 1845192); conditions: recombinant GPX4, GR-coupled NADPH fluorescence, 15 min; series mostly up to 50 µM; also: nearly all actives have a fitted effect of over 65% in size; also: potency is read from the fitted curve at half-maximal effect
Procedure, shortened: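 Steps: GPX4 plus compound, 30 min RT; add GR/GSH/NADPH master mix; start with cumene hydroperoxide; read 340/450 nm fluorescence at 0 and 15 min. Finals were 200 nM GPX4, 1 mM GSH, 0.5 mM CHP, 0.5 mM NADPH, 100 nM GR.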

[3] = target: Luciferin 4-monooxygenase (Photinus pyralis) (UniProt P08659); assay: Primary firefly luciferase (FLuc) qHTS assay for identification of artifact compounds. (AID 1845220); conditions: purified firefly luciferase, luminescence, 5 min; series mostly up to 54.1 µM; also: nearly all actives have a fitted effect of over 60% in size
Procedure, shortened: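 Enzymatic FLuc inhibition assay: compounds pre-exposed to luciferin/ATP (10 uM each) for 15 min, then purified P. pyralis enzyme at 10 nM added. Read-out: luminescence at 5 min.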

[4] = Primary fluorescence-based thiol-reactive (MSTI) qHTS assay for identification of artifact compounds. (AID 1845221); conditions: MSTI thiol-reactivity probe, 1 h; series mostly up to 53.8 µM;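 also: thiol-reactive compounds lower the probe fluorescence signal; nearly all actives have a fitted effect of over 65% in size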
Procedure, shortened: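 Compounds were incubated 1 h at room temperature in the dark with the MSTI probe (4 uM) in PBS pH 7.4, 2% DMSO. Signals were normalized between Acetyl-MSTI and MSTI.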

[5] = test system: Nanoluciferase (engineered Oplophorus gracilirostris luciferase); assay: Primary Nanoluciferase (NLuc) qHTS assay for identification of artifact compounds. (AID 1845222); conditions: NLuc-conditioned medium, Nano-Glo luminescence, 5 min; series mostly up to 54.1 µM;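 also: NLuc secreted into diluted conditioned medium of S16 cells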
Procedure, shortened: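 S16 cell supernatant NLuc, 1:55; cpds qHTS; 15 min RT dark; Nano-Glo substrate 1:100, 5 min; luminescence; Hill fit of % inhibition.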

[6] = Primary redox qHTS assay for identification of artifact compounds. (AID 1845223); conditions: Amplex Red/HRP redox cycling with DTT, fluorescence; series mostly up to 53.8 µM
Procedure, shortened: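 Redox-cycling detection via DTT (250 uM final) oxidation coupled to Amplex Red (25 uM)/HRP (250 mU/mL) in HBSS. 15 min preincubation plus 30 min after DTT, room temperature. Ex/Em 525/598 nm; 4-parameter Hill fit against DMSO and 10 uM DA3003.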

Phospholipid hydroperoxide glutathione peroxidase GPX4 (Homo sapiens), sequence (P36969 whole entry, looked up): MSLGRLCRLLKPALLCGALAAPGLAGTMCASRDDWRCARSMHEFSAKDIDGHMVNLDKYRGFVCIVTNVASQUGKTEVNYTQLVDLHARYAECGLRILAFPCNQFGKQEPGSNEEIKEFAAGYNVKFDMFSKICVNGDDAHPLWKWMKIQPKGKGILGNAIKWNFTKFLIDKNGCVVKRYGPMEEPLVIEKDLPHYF
Glutathione peroxidase 1 (Homo sapiens), sequence (P07203 whole entry, looked up): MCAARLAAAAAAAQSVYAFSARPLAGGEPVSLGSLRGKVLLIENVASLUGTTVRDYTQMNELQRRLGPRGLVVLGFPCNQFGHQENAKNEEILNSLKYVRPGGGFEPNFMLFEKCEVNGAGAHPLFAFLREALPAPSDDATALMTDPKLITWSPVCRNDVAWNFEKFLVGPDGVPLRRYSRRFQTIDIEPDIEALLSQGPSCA

CCOC(=O)c1c[nH]c2cc(OCC(C)C)c(OCC(C)C)cc2c1=O
Potency [1]: inactive | Potency [2]: inactive

COc1ccc(C[C@H](C)NC[C@@H](O)c2ccc(O)c(NC=O)c2)cc1
Potency [1]: inactive | Potency [2]: inactive | outcome [3]: inactive | outcome [4]: inactive | outcome [5]: inactive | outcome [6]: inactive

CCN(CC)CCOCCOC(=O)C(CC)(CC)c1ccccc1
Potency [1]: inactive | Potency [2]: inactive | outcome [3]: inactive | outcome [4]: inactive | outcome [5]: inactive | outcome [6]: inactive

Cc1ncc(C[n+]2csc(CCOP(=O)(O)OP(=O)(O)O)c2C)c(N)n1
activity, negative = inhibition [1]: -4.18% [at 0.4 µM] | activity change, negative = inhibition [2]: -9.41% [at 0.409 µM]

O=C(O)c1ccc(NC(=O)[C@H](Cc2ccc(O)cc2)NC(=O)c2ccccc2)cc1
Potency [1]: inactive | Potency [2]: inactive

CC(C)(C)c1ccc(CN2CCN(C(c3ccccc3)c3ccc(Cl)cc3)CC2)cc1 (stereo unspecified)
Potency [1]: inactive | Potency [2]: inactive | outcome [3]: inactive | outcome [4]: inactive | outcome [5]: inactive | outcome [6]: inactive

CC(CC=O)CCCC(C)(C)O (stereo unspecified)
Potency [1]: inactive | Potency [2]: inactive

C/C(=C\C(=O)OCCCCCCCCC(=O)O)C[C@@H]1OC[C@H](C[C@@H]2O[C@H]2[C@@H](C)[C@H](C)O)[C@@H](O)[C@H]1O
Potency [1]: inactive | Potency [2]: inactive | outcome [3]: inactive | outcome [4]: inactive | outcome [5]: inactive

COc1cc(C)c(/C=C/C(C)=C/C=C/C(C)=C/C(=O)O)c(C)c1C
Potency [1]: inactive | Potency [2]: 16.1 µM (active)

c1ccc2ccccc2c1
Potency [1]: inactive | Potency [2]: inactive

C[C@]12CC[C@@H]3c4ccc(OC(=O)c5ccccc5)cc4CC[C@H]3[C@@H]1CC[C@@H]2O
Potency [1]: inactive | Potency [2]: inactive | outcome [3]: inactive | outcome [5]: inactive | outcome [6]: inactive

CNCC(O)c1ccc(OC(=O)C(C)(C)C)c(OC(=O)C(C)(C)C)c1 (stereo unspecified)
Potency [1]: inactive | Potency [2]: inactive

Cc1ncc(COP(=O)(O)O)c(CN)c1O
Potency [1]: inactive | Potency [2]: inactive

CO/N=C(\C(=O)N[C@@H]1C(=O)N2C(C(=O)O)=C(C[N+]3(C)CCCC3)CS[C@H]12)c1csc(N)n1
Potency [1]: 11.4 µM (active) | Potency [2]: 17.8 µM (active)

COc1cc2c(cc1OC)[C@@H](Cc1cc(OC)c(OC)c(OC)c1)[N+](C)(CCCOC(=O)CC/C=C/CCC(=O)OCCC[N+]1(C)CCc3cc(OC)c(OC)cc3[C@H]1Cc1cc(OC)c(OC)c(OC)c1)CC2 (stereo partly specified)
Potency [1]: inactive | Potency [2]: inactive

CO[C@H]1O[C@@H]2O[C@@]3(C)CC[C@H]4[C@H](C)CC[C@@H]([C@H]1C)[C@@]24OO3
Potency [1]: inactive | Potency [2]: inactive

CCCCCCCCCC(=O)NO
Potency [1]: inactive | Potency [2]: inactive

N[C@@H](Cc1cc(I)c(Oc2ccc(O)c(I)c2)c(I)c1)C(=O)O
outcome [3]: inactive | outcome [4]: inactive | outcome [5]: inactive | outcome [6]: inactive
